# Measured values published in paper PMC7862700, “An all-to-all approach to the identification of sequence-specific readers for epigenetic DNA modifications on cytosine”.
# What was measured:
# Experiment in all cases: DAPPL (digital affinity profiling via proximity ligation, sequencing); 10 mM Tris-HCl pH 7.5, 50 mM NaCl, 1 mM DTT, 4% glycerol, room temperature, 30 min; GST-TFs on glutathione beads, 16-mer random dsDNA library, 0.1% formaldehyde crosslink after washing; high values mean tight binding
# FEV = target: T1, FEV (Homo sapiens, UniProt Q99581 1-238); conditions: protein: recombinant; tags: N-terminal GST; dsDNA, one strand shown
# T1 sequence: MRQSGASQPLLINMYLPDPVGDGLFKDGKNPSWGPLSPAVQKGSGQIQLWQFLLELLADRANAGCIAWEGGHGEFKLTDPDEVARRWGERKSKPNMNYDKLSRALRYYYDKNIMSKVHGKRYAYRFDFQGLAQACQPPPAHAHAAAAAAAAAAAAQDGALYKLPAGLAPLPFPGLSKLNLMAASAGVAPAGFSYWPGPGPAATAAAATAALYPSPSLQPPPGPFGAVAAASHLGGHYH
# Method in brief: (§1)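 Pools of DNA-barcoded human transcription factors, expressed in yeast as GST fusions on glutathione beads and combined with a tag-only sample, were incubated with 200 nmole of a 16-mer random double-stranded DNA library. Incubation took 30 min at room temperature in Tris/NaCl/DTT/glycerol buffer and was followed by washing, 0.1% formaldehyde crosslinking, proximity ligation (BsaI/T4 ligase, 1 h, 37 °C), PCR amplification and sequencing on an Illumina NextSeq500. Binding signal is the ratio of a hexamer's read frequency for a factor to its frequency for the tag-only sample.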
# ETV5 = ETV5 (Homo sapiens, UniProt P41161 1-510); conditions: protein: recombinant; tags: N-terminal GST; dsDNA, one strand shown
# Method in brief: as §1
# HSF1 = HSF1 (Homo sapiens, UniProt Q00613 1-529); conditions: protein: recombinant; tags: N-terminal GST; chain copies: 3; dsDNA, one strand shown
# Method in brief: as §1
# SPIC = target: T2, SPIC (Homo sapiens, UniProt Q8N5J4 1-248); conditions: protein: recombinant; tags: N-terminal GST; dsDNA, one strand shown
# T2 sequence: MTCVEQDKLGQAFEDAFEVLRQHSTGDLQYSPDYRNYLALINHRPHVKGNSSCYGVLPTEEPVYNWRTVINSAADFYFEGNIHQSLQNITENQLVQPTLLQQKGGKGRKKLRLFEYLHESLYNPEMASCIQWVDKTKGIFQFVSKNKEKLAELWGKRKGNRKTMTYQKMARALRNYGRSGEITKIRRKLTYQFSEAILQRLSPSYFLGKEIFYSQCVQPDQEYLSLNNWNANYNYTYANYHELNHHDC
# Method in brief: as §1
# ELF4 = ELF4 (Homo sapiens, UniProt Q99607 1-663); conditions: protein: recombinant; tags: N-terminal GST; dsDNA, one strand shown
# Method in brief: as §1
# ELK4 = target: T3, ELK4 (Homo sapiens, UniProt P28324-2 1-405); conditions: protein: recombinant; tags: N-terminal GST; dsDNA, one strand shown
# T3 sequence: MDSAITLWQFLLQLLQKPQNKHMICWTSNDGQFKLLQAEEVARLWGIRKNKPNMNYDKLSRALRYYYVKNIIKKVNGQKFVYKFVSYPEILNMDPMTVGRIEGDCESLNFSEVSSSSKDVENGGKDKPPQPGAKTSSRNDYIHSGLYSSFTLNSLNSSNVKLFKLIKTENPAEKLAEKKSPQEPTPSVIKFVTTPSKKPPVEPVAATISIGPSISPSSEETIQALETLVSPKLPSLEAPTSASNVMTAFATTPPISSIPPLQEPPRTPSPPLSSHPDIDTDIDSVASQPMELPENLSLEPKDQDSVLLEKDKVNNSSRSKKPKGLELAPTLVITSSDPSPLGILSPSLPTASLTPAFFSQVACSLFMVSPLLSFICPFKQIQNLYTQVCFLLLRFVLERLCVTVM
# Method in brief: as §1
# ETV2 = target: T4, ETV2 (Homo sapiens, UniProt O00321 1-342); conditions: protein: recombinant; tags: N-terminal GST; dsDNA, one strand shown
# T4 sequence: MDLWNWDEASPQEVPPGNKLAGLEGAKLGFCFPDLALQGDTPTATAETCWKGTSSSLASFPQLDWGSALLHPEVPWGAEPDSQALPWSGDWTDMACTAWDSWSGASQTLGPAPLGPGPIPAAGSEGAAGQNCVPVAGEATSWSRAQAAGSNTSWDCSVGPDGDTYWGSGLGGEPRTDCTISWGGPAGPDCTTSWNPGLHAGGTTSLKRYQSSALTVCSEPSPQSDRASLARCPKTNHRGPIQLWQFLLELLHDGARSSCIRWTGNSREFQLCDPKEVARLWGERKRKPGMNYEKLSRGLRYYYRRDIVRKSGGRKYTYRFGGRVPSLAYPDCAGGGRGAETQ
# Method in brief: as §1
# ELF3 = target: T5, ELF3 (Homo sapiens, UniProt P78545 1-371); conditions: protein: recombinant; tags: N-terminal GST; dsDNA, one strand shown
# T5 sequence: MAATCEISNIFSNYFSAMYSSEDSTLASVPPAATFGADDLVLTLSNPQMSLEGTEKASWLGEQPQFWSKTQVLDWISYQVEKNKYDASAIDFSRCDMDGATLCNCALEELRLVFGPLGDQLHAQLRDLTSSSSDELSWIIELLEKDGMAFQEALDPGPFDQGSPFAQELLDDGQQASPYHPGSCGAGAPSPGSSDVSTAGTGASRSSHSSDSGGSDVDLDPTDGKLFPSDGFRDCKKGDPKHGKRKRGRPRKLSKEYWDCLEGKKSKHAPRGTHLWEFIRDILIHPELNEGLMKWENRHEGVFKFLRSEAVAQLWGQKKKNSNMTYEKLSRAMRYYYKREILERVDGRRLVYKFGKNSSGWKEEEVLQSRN
# Method in brief: as §1
# CRX = CRX (Homo sapiens, UniProt O43186 1-299); conditions: protein: recombinant; tags: N-terminal GST; dsDNA, one strand shown
# Method in brief: as §1
# Sequence of ELF4 (Q99607 whole entry): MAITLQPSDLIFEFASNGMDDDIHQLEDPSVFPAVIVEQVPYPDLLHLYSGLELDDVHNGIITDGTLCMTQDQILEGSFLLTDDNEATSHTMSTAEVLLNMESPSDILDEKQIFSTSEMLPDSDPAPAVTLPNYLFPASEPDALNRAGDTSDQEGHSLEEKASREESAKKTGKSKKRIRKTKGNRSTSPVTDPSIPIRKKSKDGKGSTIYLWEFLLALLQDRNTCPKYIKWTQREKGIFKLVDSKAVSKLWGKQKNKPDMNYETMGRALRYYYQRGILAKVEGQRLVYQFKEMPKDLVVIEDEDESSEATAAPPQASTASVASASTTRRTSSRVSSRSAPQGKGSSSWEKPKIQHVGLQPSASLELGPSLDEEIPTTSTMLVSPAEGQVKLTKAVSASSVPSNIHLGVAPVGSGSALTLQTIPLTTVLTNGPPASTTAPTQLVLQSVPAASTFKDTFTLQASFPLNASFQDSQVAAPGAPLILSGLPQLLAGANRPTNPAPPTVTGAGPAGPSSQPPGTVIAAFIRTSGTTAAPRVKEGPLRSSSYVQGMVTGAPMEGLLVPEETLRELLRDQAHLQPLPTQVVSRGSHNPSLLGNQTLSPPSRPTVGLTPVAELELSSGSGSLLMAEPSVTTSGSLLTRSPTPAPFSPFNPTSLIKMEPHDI
# Sequence of HSF1 (Q00613 whole entry): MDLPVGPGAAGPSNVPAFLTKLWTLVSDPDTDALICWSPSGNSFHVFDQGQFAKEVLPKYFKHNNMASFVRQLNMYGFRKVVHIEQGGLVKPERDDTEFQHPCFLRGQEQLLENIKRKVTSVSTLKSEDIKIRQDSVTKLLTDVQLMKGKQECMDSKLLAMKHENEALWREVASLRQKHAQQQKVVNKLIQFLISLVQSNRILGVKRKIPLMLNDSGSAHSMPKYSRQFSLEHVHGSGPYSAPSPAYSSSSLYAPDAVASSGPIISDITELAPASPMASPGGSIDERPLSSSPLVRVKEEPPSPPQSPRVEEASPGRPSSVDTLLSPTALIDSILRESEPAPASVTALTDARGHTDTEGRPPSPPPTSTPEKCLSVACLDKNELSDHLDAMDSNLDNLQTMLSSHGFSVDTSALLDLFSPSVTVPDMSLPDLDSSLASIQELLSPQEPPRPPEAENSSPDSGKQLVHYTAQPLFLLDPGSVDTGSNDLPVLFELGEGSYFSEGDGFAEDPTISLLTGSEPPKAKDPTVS
# Sequence of ETV5 (P41161 whole entry): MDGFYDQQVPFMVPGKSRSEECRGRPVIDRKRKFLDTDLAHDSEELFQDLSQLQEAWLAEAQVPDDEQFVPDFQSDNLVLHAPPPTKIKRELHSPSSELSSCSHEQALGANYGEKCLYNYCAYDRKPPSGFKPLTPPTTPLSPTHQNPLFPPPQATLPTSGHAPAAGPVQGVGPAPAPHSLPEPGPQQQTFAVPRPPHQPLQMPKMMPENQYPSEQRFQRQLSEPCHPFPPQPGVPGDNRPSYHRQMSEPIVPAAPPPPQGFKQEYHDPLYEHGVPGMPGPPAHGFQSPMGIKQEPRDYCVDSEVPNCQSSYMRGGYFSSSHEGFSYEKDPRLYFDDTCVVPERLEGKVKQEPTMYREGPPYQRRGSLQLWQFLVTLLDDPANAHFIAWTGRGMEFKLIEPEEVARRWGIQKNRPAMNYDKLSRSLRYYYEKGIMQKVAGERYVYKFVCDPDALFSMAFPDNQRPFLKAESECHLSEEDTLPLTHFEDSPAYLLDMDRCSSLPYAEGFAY
# Sequence of CRX (O43186 whole entry): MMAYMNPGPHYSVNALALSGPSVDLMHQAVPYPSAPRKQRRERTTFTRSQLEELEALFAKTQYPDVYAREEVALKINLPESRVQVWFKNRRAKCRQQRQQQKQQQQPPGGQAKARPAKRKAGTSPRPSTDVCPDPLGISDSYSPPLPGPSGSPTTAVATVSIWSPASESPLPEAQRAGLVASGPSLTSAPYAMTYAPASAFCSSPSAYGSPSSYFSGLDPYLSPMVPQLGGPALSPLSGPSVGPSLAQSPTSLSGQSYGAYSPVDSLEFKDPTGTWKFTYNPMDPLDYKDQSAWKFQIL
sequence,measurement,setting,value
CTCTCT,binding signal,FEV,"1.67 fold enrichment (6-mer frequency, TF over GST control)"
same,binding signal,ETV5,"1.57 fold enrichment (6-mer frequency, TF over GST control)"
same,binding signal,HSF1,"1.69 fold enrichment (6-mer frequency, TF over GST control)"
same,binding signal,SPIC,"1.77 fold enrichment (6-mer frequency, TF over GST control)"
same,binding signal,ELF4,"1.74 fold enrichment (6-mer frequency, TF over GST control)"
same,binding signal,ELK4,"1.74 fold enrichment (6-mer frequency, TF over GST control)"
same,binding signal,ETV2,"1.63 fold enrichment (6-mer frequency, TF over GST control)"
same,binding signal,ELF3,"1.58 fold enrichment (6-mer frequency, TF over GST control)"
same,binding signal,CRX,"1.5 fold enrichment (6-mer frequency, TF over GST control)"
